Measured values reported in PubChem BioAssay (Tox21).
Inconclusive results are not listed. A call without a number means that no potency is given here. A number with no mark means an inactive call. The source made the active and inactive calls. The call rests on the fitted dose curve.

Assay: p53 small molecule agonists, cell-based qHTS assay: qHTS cell viability counter screen (AID 1963581); further: nearly all actives have a fitted effect of over 45% in size
Conditions: p53RE-bla HCT-116 viability, ATP luminescence, 16 h; series mostly up to 66 µM
From the text: National Center for Advancing Translational Sciences [NCATS]
Division of Preclinical Innovation [DPI]
U.S. Environmental Protection Agency [EPA]
National Institutes of Environmental Health Sciences [NIEHS]
National Toxicology Program [NTP]
U.S. Food and Drug Administration [FDA]
p53, a tumor suppressor protein, is activated following cellular insult, including DNA damage and other cellular stresses. The activation of p53 regulates cell fate by inducing DNA repair, cell cycle arrest, apoptosis, or cellular senescence. The activation of p53, therefore, is a good indicator of DNA damage and other cellular stresses. The CellSensor p53RE-bla HCT-116 cell line (Invitrogen) contains a stably integrated beta-lactamase reporter gene under control of the p53 response elements. The activation of the reporter gene under culture conditions can be detected by fluorescence intensity. This cell line was used to screen the Tox21 compound library in a 1536-well plate format and to identify agonists that activate the p53 signaling pathway. The cytotoxicity of the Tox21 compound library against the p53 RE-bla HCT-116 cell line was tested in parallel by measuring the intra cellular ATP content in the same wells.
Tox21 Assay Protocol Summary:
The p53RE-bla cells were dispensed at 4,000 cells/5 ul/well in 1536-well black wall/clear bottom plates using a Multidrop dispenser. After the assay plates were incubated at a 37 C/5% CO2 incubator for 5 hours, 23 nL of compounds dissolved in DMSO, positive controls or DMSO only was transferred to the assay plate by a pin tool. The plates were incubated at 37 C for 16 hours. After 1 uL of LiveBLAzerTM B/G FRET substrate was added using a Flying Reagent Dispenser, the plates were incubated at room temperature for 2 hours, and fluorescence intensity was measured by an Envision plate reader. For cell viability readout that measures cytotoxicity, 4 ul/well of CellTiter-Glo reagent was added into the assay plates using a Flying Reagent Dispenser. After 30 min incubation at room temperature, the luminescence intensity in the plates was measured using a ViewLux plate reader.
In the case of CCCOC(=O)C(C)O (stereo not given), the Potency is reported as “inactive”.
With CCO[Si](C)(OCC)OCC the Potency was “inactive”.
With COc1c(Cl)ccc(Cl)c1C(=O)O the Potency was “inactive”.
With NCC1CCCC(CN)C1 (stereo not given) the Potency was “inactive”.
For Cc1ncsc1CCO, the Potency was “inactive”.
With C[N+](C)(C)CC[N+]1(C)Cc2c(Cl)c(Cl)c(Cl)c(Cl)c2C1 the Potency was “inactive”.
In the case of CC1(C)O[C@H]2CC(=O)OC[C@]23[C@H]2CC[C@@]4(C)[C@H](c5ccoc5)OC(=O)[C@H]5O[C@]54[C@]2(C)C(=O)C[C@@H]13, the Potency is reported as “inactive”.
With CC1(C)[C@@H]2CC[C@@]1(C)[C@H](O)C2 the Potency was “inactive”.
In the case of COC(=O)OC, the Potency is reported as “inactive”.
In the case of CCCCCCCCSCC, the Potency is reported as “inactive”.
For COc1cc(C(=O)N2CCCCCCC2)cc(OC)c1OC, the Potency was “inactive”.
With COc1cccc(OC)c1 the Potency was “inactive”.
With c1ccc2ncccc2c1 the Potency was “inactive”.
For CCCOCCC, the Potency was “inactive”.
In the case of COc1ccccc1/C=C/C=O, the Potency is reported as “inactive”.
For C=C(C)[C@H]1CC=C(C)C(=O)C1, the Potency was “inactive”.
In the case of C1CCCNCCC1, the Potency is reported as “inactive”.
With Cc1cc(N)no1 the Potency was “inactive”.
For CO[C@@H]1[C@@H](O[C@@H]2O[C@H](C)[C@@H](O[C@H]3C[C@@](C)(O)[C@@H](O)[C@H](C)O3)[C@H](N(C)C)[C@H]2O)[C@@H](CC=O)C[C@@H](C)[C@@H](O[C@@H]2CC[C@H](N(C)C)[C@@H](C)O2)/C=C/C=C/C[C@@H](C)OC(=O)C[C@H]1OC(C)=O, the Potency was “inactive”.
For CC/C=C\C/C=C\C/C=C\CCCCCCCC(=O)O, the Potency was “inactive”.
In the case of O=S(=O)(O)c1ccc2c(N=Nc3ccc(S(=O)(=O)O)c4ccccc34)c(O)c(S(=O)(=O)O)cc2c1, the activity change, negative = cytotoxicity is reported as -2.08% [at 5.99 µM].
For CN(C)CCCN(C)CCCN(C)C, the Potency was “inactive”.
With CCCc1ccccc1 the Potency was “inactive”.
For COC(=O)c1cc(Cl)ccc1OC, the Potency was “inactive”.
With C=CC(=O)OCCN(CC)CC the Potency was “inactive”.
In the case of CCCC(=O)OCC(COC(=O)CCC)OC(=O)CCC, the Potency is reported as “inactive”.
In the case of BrC1CCC(Br)C(Br)CCC(Br)C(Br)CCC1Br (stereo not given), the Potency is reported as “inactive”.
In the case of C[C@@H]1O[C@@H](OC[C@H]2O[C@@H](Oc3c(-c4ccc(O)c(O)c4)oc4cc(O)cc(O)c4c3=O)[C@H](O)[C@@H](O)[C@@H]2O)[C@H](O)[C@H](O)[C@H]1O, the Potency is reported as “inactive”.
For Nc1c(Br)cc([N+](=O)[O-])cc1Br, the Potency was “inactive”.
In the case of CCC(O)CO (stereo not given), the Potency is reported as “inactive”.
With C=CCCCCCCCCC(=O)OCCCC the Potency was “inactive”.
With C=CCOCC(CC)(CO)COCC=C the Potency was “inactive”.
With CCOC(/C=C(\C)CCC=C(C)C)OCC the Potency was “inactive”.
With OCCN1CCNCC1 the Potency was “inactive”.
With COC(CC(C)CCCC(C)(C)O)OC (stereo not given) the Potency was “inactive”.
In the case of N#Cc1cc(NC(=O)C(=O)O)c(Cl)c(NC(=O)C(=O)O)c1, the Potency is reported as “inactive”.
For Clc1ccc2c(Cl)ccnc2c1, the Potency was “inactive”.
In the case of Nc1ccc2c(S(=O)(=O)O)cccc2c1S(=O)(=O)O, the Potency is reported as “inactive”.
For FC(F)(F)c1ccccc1, the Potency was “inactive”.
With N#CC1(O)CCCCC1 the Potency was “inactive”.
